Reference: PubChem BioAssay AID1159580 (chemical genetic matrix, 2015)
Values joined by “and” are separate entries in the source; they are usually repeats but may differ in a detail not shown here. Equal values may be shown once. The whole screen tested about 5,500 compounds, of which about 2,000 (36%) were called active. Another 18% or so got no clear call; they are omitted. No stated cut-off is given here; in the data, active means normalized growth mostly below about 0.91 (no sharp cut-off); inconclusive means no clear call, values can overlap the other calls; inactive means mostly above about 0.92. The list shows a part of the results.

Assay: chemical genetic growth profiling, strain panel (AID 1159580);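 further: tested at 20 µM; growth read once vehicle control cultures reached saturation at 30 °C; 1 = growth at the plate median or of vehicle wells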
Conditions: S. cerevisiae deletion strains, growth OD

Measured: normalized growth

Cn1c(=O)c2c(ncn2C)n(C)c1=O
inactive: locus YAL013W, strain DEP1, stronger effect = lower value 0.997 | locus YAL021C, strain ccr4, stronger effect = lower value 1.01 | locus YAL026C, strain drs2, stronger effect = lower value 0.975 | locus YAL030W, strain snc1, stronger effect = lower value 0.97 | locus YAL040C, strain CLN3, stronger effect = lower value 1.02 | locus YBL061C, strain skt5, stronger effect = lower value 0.962 | locus YBR009C, strain hhf1, stronger effect = lower value 0.94 | locus YBR021W, strain FUR4, stronger effect = lower value 1.01 | locus YBR023C, strain chs3, stronger effect = lower value 0.978 | locus YBR171W, strain sec66, stronger effect = lower value 0.94 | locus YBR229C, strain ROT2, stronger effect = lower value 0.998 | locus YBR231C, strain swc5, stronger effect = lower value 0.989 | locus YBR279W, strain paf1, stronger effect = lower value 0.982 | locus YCL011C, strain gbp2, stronger effect = lower value 0.922 | locus YCL016C, strain dcc1, stronger effect = lower value 0.936 | locus YCL029C, strain bik1, stronger effect = lower value 1.02 | locus YCL061C, strain MRC1 (second series), stronger effect = lower value 1.01 | locus YCL061C, strain MRC1, stronger effect = lower value 0.98 | locus YCL069W, strain vba3, stronger effect = lower value 0.973 | locus YCR088W, strain abp1, stronger effect = lower value 0.983 | locus YDL005C, strain med2, stronger effect = lower value 0.99 | locus YDL035C, strain GPR1, stronger effect = lower value 1.02 | locus YDL040C, strain nat1, stronger effect = lower value 0.987 | locus YDL074C, strain BRE1, stronger effect = lower value 1.03 | locus YDL101C, strain DUN1, stronger effect = lower value 0.999 | locus YDL134C, strain PPH21, stronger effect = lower value 0.992 | locus YDL185W, strain tfp1, stronger effect = lower value 1.02 | locus YDL192W, strain arf1, stronger effect = lower value 1 | locus YDR001C, strain nth1, stronger effect = lower value 0.966 | locus YDR069C, strain doa4, stronger effect = lower value 0.961 | locus YDR101C, strain arx1, stronger effect = lower value 1.04 | locus YDR137W, strain rgp1, stronger effect = lower value 0.943 | locus YDR150W, strain NUM1, stronger effect = lower value 0.998 | locus YDR159W, strain sac3, stronger effect = lower value 0.961 | locus YDR162C, strain NBP2, stronger effect = lower value 0.998 | locus YDR195W, strain ref2 0.99 | locus YDR297W, strain sur2, stronger effect = lower value 0.98 | locus YDR318W, strain mcm21, stronger effect = lower value 0.99 | locus YDR334W, strain swr1, stronger effect = lower value 0.914 | locus YDR335W, strain msn5, stronger effect = lower value 0.969 | locus YDR363W, strain ESC2, stronger effect = lower value 0.985 | locus YDR388W, stronger effect = lower value 1 | locus YDR392W, strain spt3, stronger effect = lower value 0.942 | locus YDR502C, strain sam2, stronger effect = lower value 1.01 | locus YEL003W, strain gim4, stronger effect = lower value 0.979 | locus YEL037C, strain rad23, stronger effect = lower value 0.972 | locus YEL061C, strain CIN8 (second series), stronger effect = lower value 0.977 | locus YEL061C, strain CIN8, stronger effect = lower value 0.996 | locus YER002W, strain NOP16, stronger effect = lower value 1.01 | locus YER015W, strain faa2, stronger effect = lower value 0.971 | locus YER016W, strain bim1, stronger effect = lower value 0.948 | locus YER110C, stronger effect = lower value 1.01 | locus YER111C, strain swi4, stronger effect = lower value 0.949 | locus YER155C, strain BEM2 (second series), stronger effect = lower value 1 | locus YER155C, strain BEM2, stronger effect = lower value 0.994 | locus YER167W, strain BCK2, stronger effect = lower value 1 | locus YFR010W, strain ubp6, stronger effect = lower value 0.96 | locus YGL078C, strain dbp3, stronger effect = lower value 1.02 | locus YGL086W, strain mad1, stronger effect = lower value 1.01 | locus YGL167C, strain pmr1, stronger effect = lower value 0.945 | locus YGL173C, strain kem1, stronger effect = lower value 0.938 | locus YGL227W, strain vid30, stronger effect = lower value 0.97 | locus YGL240W, strain doc1, stronger effect = lower value 0.987 | locus YGL248W, strain PDE1, stronger effect = lower value 1 | locus YGL253W, strain hxk2, stronger effect = lower value 0.982 | locus YGR078C, strain PAC10, stronger effect = lower value 0.995 and 0.992 | locus YGR135W, strain pre9, stronger effect = lower value 0.999 | locus YGR229C, strain SMI1, stronger effect = lower value 0.995 | locus YGR252W, strain gcn5, stronger effect = lower value 1.01 | locus YHR013C, strain ard1, stronger effect = lower value 0.947 | locus YHR027C, strain rpn1, stronger effect = lower value 0.932 | locus YHR030C, strain SLT2, stronger effect = lower value 1 and 1.02 | locus YHR079C, strain IRE1 (second series), stronger effect = lower value 1.01 | locus YHR079C, strain IRE1, stronger effect = lower value 0.993 | locus YHR094C, strain hxt1, stronger effect = lower value 1.01 | locus YHR129C, strain ARP1, stronger effect = lower value 0.996 | locus YHR142W, strain chs7, stronger effect = lower value 0.899 | locus YHR200W, strain rpn10, stronger effect = lower value 1.02 | locus YIL066C, strain RNR3, stronger effect = lower value 1.01 | locus YIL073C, strain SPO22, stronger effect = lower value 1.04 | locus YIL125W, strain kgd1, stronger effect = lower value 1.01 | locus YIR030C, strain dcg1, stronger effect = lower value 0.999 | locus YJL092W, strain hpr5, stronger effect = lower value 0.956 | locus YJL095W, strain BCK1 (second series), stronger effect = lower value 0.967 | locus YJL095W, strain BCK1, stronger effect = lower value 0.985 and 1.04 | locus YJL115W, strain asf1, stronger effect = lower value 0.939 | locus YJL129C, strain trk1, stronger effect = lower value 0.95 | locus YJL134W, strain LCB3, stronger effect = lower value 1 | locus YJL154C, strain vps35, stronger effect = lower value 0.976 | locus YJL164C, strain tpk1, stronger effect = lower value 0.964 | locus YJL166W, strain qcr8, stronger effect = lower value 0.977 | locus YJL168C, strain set2, stronger effect = lower value 0.997 | locus YJL187C, strain SWE1 (second series), stronger effect = lower value 1.01 | locus YJL187C, strain SWE1, stronger effect = lower value 0.966
